Data taken from PubChem BioAssay AID588850 (Sanford-Burnham Center for Chemical Genomics, 2011).
Where “and” joins values, the source holds several entries; their conditions need not be identical. Equal entries are not always repeated. Hit rate of the full screen: of about 360,000 compounds, about 3,100 (0.86%) were called active.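 The calls were made as follows: active = at least 50% inhibition at 5 µM, scaled per plate between neutral and stimulator controls; inactive = the rest.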 What follows is part of a selection rich in actives, with near analogues and random picks from the rest.

Assay: inhibitors of PAF-induced NF-kB signaling, primary screen, cell-based, GFP fluorescence, uHTS (AID 588850);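 also: PAF is a Pseudomonas aeruginosa culture filtrate used as stimulus; plate controls were PAF-stimulated DMSO wells for no effect and unstimulated DMSO wells for full effect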
Details: KKLEB NF-kB-GFP reporter, GFP fluorescence overnight, at 5 µM, hits give high values

Row | SMILES | inhibition
1 | CSc1nnc(NC(=O)c2nc(S(=O)(=O)Cc3ccc(C)cc3)ncc2Cl)s1 | 104% (active)
2 | CC(=O)c1ccc(N2CCN(S(=O)(=O)c3c(C)[nH]c(=O)[nH]c3=O)CC2)cc1 | 13.2% (inactive)
3 | O=C(O)C1CCCN1C1=NS(=O)(=O)c2ccccc21 (stereo unspecified) | 9.4% (inactive)
4 | C#Cc1cc(N2CCN(C(=O)c3ccoc3)CC2)n2nc(-c3cccc(Cl)c3)cc2n1 | 64.7% (active)
5 | CN(CC(=O)NCCc1ccccn1)S(=O)(=O)c1ccc(Cl)cc1 | -8% (inactive)
6 | CCCCn1c(N)c(N(CC(C)C)C(=O)c2ccc(Br)o2)c(=O)[nH]c1=O | -29% (inactive)
7 | Cc1ccccc1-c1ccc2c(c1)O[C@@H](CN(C)Cc1ccc(C(=O)O)cc1)[C@@H](C)CN([C@H](C)CO)S2(=O)=O | 44.9% (inactive)
8 | O=C(CN1CCOCC1)N1CCCc2c1c(=O)oc1ccc(OCc3ccccc3)cc21 | -14.3% (inactive)
9 | CCCCOc1ccc(C(=O)NCC(=O)OCC(=O)c2c(N)n(C)c(=O)n(C)c2=O)cc1 | 14.9% (inactive)
10 | CN(C)/C=C/c1c(C#N)c(=O)ncn1Cc1ccccc1 | -10.4% (inactive)
11 | O=C1C(Cl)=C(Oc2ccccc2)C(=O)c2ccccc21 | 59.1% (active)
12 | Cc1ccc(NC(=O)Nc2cc(-c3ccccc3)nn2C)cc1Cl | -3.9% (inactive)
13 | CCn1c(SCC(=O)Nc2ccccc2F)nc2c(c1=O)SC(C)C2 (stereo unspecified) | 6.5% (inactive)
14 | COc1cc(/C=N/Nc2ccc(C)cc2)cc(Br)c1O | -27.2% (inactive)
15 | CN(C)C(=O)c1cccc(-c2cnc3sc(NCc4ccc5c(c4)OCO5)nn23)c1 | 82.2% (active)
16 | COc1cc(C(=O)OC(C)C(=O)NCC2CCCCC2)cc(NC(=O)c2ccco2)c1OC (stereo unspecified) | -5.7% (inactive)
17 | CCOC(=O)c1sc2nc(C)nc(SCC(N)=O)c2c1C | 11.9% (inactive)
18 | O=C(Nc1ccc(F)cc1)Nc1nnc([C@H]2C[C@H](O)[C@@H](CO)O2)s1 | 8% (inactive)
19 | Cc1ccc(S(=O)(=O)Nc2ccc(F)c(S(=O)(=O)N3CCOCC3)c2)cc1 | -4.8% (inactive)
20 | O=C(COC(=O)Cn1cnc2ccccc2c1=O)NCC12CC3CC(CC(C3)C1)C2 | -1.8% (inactive)
21 | Cc1ccc(-c2csc(NC(=O)C3=COCCO3)n2)cc1C | -43.3% (inactive)
22 | N#CCCn1ncc2ccccc21 | -11.2% (inactive)
23 | COc1cc(NC(=O)c2cncc(-c3ccc(C#N)cc3)c2)cc(C(=O)Nc2cccc(C(F)(F)F)c2)c1 | -39% (inactive) and -21.4% (inactive)

Row | SMILES | inhibition
24 | C=C(C)CNC(=O)c1ccc(OC2CCN(C(=O)COC)CC2)cc1 | 13.1% (inactive)
25 | Cc1ccc(Cc2c(-c3ccco3)nc3ccc(Cl)cn23)cc1 | 66.3% (active)
26 | COc1ccc(NC(C(=O)Nc2cccc(C(C)=O)c2)c2ccccc2)cc1 (stereo unspecified) | -4.2% (inactive)
27 | COc1cc(OC)c(C(=O)NNC(=O)c2ccc(NS(=O)(=O)c3cccs3)cc2)cc1OC | 0.1% (inactive)
28 | COc1cc(C(C(=O)NC2CCCC2)N(Cc2ccccc2)C(=O)c2snc(C(N)=O)c2N)ccc1O (stereo unspecified) | -3.3% (inactive)
29 | COc1ccc(/C=C/c2nnc(NC(=O)C(C)C)s2)cc1 | 17.7% (inactive)
30 | Cc1nc2sccn2c(=O)c1S(=O)(=O)NCCc1ccccc1 | -12.2% (inactive)
31 | c1csc(-c2nnc(COc3ncnc4sccc34)o2)c1 | 18.1% (inactive)
32 | CC(C)c1ccc(CC(=O)N2CCC2(C)C(=O)NS(=O)(=O)c2ccc(C(C)(C)C)cc2)cc1 (stereo unspecified) | 3.4% (inactive)
33 | O=C(Nc1ccccc1Cl)/C(Cl)=C(\Cl)S(=O)c1ccccc1 (stereo unspecified) | 82.8% (active)
34 | Cc1cc(Br)cn2c(Cc3cccc(F)c3)c(-c3cccc(Br)c3)nc12 | 47.6% (inactive)
35 | Cc1c(Cl)cccc1NC(=O)Nc1ccc(C(=O)N2CCCC2)cc1 | 3.8% (inactive)
36 | Cc1nn(-c2ccccc2)c(Cl)c1/C=N/NC(=O)c1nn(C)cc1[N+](=O)[O-] | 52% (active)
37 | CCN(C(=O)CSc1nnnn1-c1ccccc1OC)C1CCS(=O)(=O)C1 (stereo unspecified) | 6% (inactive)
38 | Cc1nnc(NC(=O)Nc2ccc(Cl)c(Cl)c2)s1 | 83.2% (active)
39 | Cc1ccc(S(=O)(=O)N2C[C@H]3n4c(=O)ccc(=O)n4C[C@H](OC(=O)NC4CCCC4)[C@@]3(O)C2)cc1 | -0.9% (inactive)
40 | O=C(NC(Nc1nc2ccc([N+](=O)[O-])cc2s1)(C(F)(F)F)C(F)(F)F)c1ccccc1 | 74.8% (active)
41 | COC(=O)Cc1c(O)ccn(Cc2cccc(C(F)(F)F)c2)c1=O | -7.8% (inactive)
42 | COc1ccc(CNC(=O)C[C@H]2C[C@H](C(=O)N3CCOCC3)[C@@]3(CCC4CCCC4)c4[nH]c5ccc(Cl)cc5c4CCN3C2=O)cc1OC | 8.2% (inactive)
43 | CCc1ccc(N(CC)c2ncnc3nc[nH]c23)cc1 | 58.2% (active)
44 | O=C(CCCCCCCC(=O)N1CCCCC1)N1CCCCC1 | -8.3% (inactive)
45 | O=C(NCC(=O)N1CCN(c2ccccc2F)CC1)c1cccs1 | -14.2% (inactive)
46 | S=c1[nH]nc2c3c4c(sc3ncn12)CCCC4 | -4% (inactive)

Row | SMILES | inhibition
47 | O=C(Nc1ccc(Cl)cc1)c1csc([C@@H]2O[C@H](CO)[C@H](O)[C@H](O)[C@H]2O)n1 | 13% (inactive)
48 | NCCCCC(C(=O)O)N(C(=O)OCc1ccccc1)C(=O)OCc1ccccc1 (stereo unspecified) | 1.1% (inactive)
49 | O=C(NNC(=O)c1ccc(-n2cncn2)c([N+](=O)[O-])c1)c1ccccc1 | 14.4% (inactive)
50 | Cc1nc2ccccn2c(=O)c1NC(=O)c1ccc(Br)o1 | 11.6% (inactive)
51 | C[C@H]1CC[C@]2(O[C@@H](CCO)C[C@@H](O)[C@@H]2O)O1 | -22.2% (inactive)
52 | CCN(CC)CCCNC(=O)c1cn(C)c2ccc(S(=O)(=O)N(C)C3CCCCC3)cc2c1=O | 9.2% (inactive)
53 | CN(CC(=O)Nc1ccc(OC(F)(F)F)cc1)C(=O)C1CCC1 | 6.5% (inactive)
54 | Cc1cccc2sc(N(CCCN(C)C)C(=O)CCS(=O)(=O)c3ccccc3)nc12 | 85.7% (active)
55 | NC(=O)c1ncn([C@@H]2O[C@H](CNCc3cnc(N4CCOCC4)s3)[C@@H](O)[C@H]2O)n1 | -11.1% (inactive)
56 | O=C(CCc1ccc(O)cc1)NN=Cc1cc(Br)ccc1O | -5% (inactive)
57 | CCCCOc1ccc(C(=O)NCC(=O)OCC(=O)N2CCN(S(=O)(=O)c3ccc(C)cc3C)CC2)cc1 | -0.3% (inactive)
58 | N#C/C=C1\Sc2ccccc2C(=O)N1CC(=O)N1CCN(S(=O)(=O)c2ccccc2)CC1 | 8.2% (inactive)
59 | CCN(CC(=O)NCc1cccs1)C(=O)/C=C/c1ccc(C)cc1 | -8.4% (inactive)
60 | Nc1[nH][nH]c(=O)c1N=Nc1ccc2c(c1)OCO2 | -6.6% (inactive)
61 | COc1cccc(CC(=NO)c2cccc(OC)c2)c1 | 11.3% (inactive)
62 | CC(NS(=O)(=O)c1ccccc1)c1n[nH]c(=S)n1-c1ccccc1 (stereo unspecified) | -11.4% (inactive)
63 | CC(C#N)(NC(=O)CN1CCN(S(=O)(=O)c2cc(C(F)(F)F)ccc2Cl)CC1)C1CC1 (stereo unspecified) | 17.9% (inactive)
64 | CC1C(=O)N(Cc2cn(Cc3ccco3)nn2)CCS(=O)(=O)N1Cc1ccc(-c2cccc(CO)c2)cc1 (stereo unspecified) | 3.2% (inactive)
65 | Cn1cnnc1SCC(=O)Nc1ccc(N2CCOCC2)cc1 | -8.2% (inactive)
66 | C[C@@H]1C[C@@H]2O[C@H]2/C=C\C=C\C(=O)Cc2c(Cl)c(O)cc(O)c2C(=O)O1 | 60.3% (active)
67 | O=C(NC1=CC(=O)c2ccccc2C1=O)c1ccccc1 | 84.9% (active)
68 | O=C(CSc1ccccc1)Nc1nnc(/C=C/c2ccccc2)s1 | 22.7% (inactive)
69 | Cc1cccc(N(C(=O)Cc2cccs2)C(C(=O)NCc2ccco2)c2ccncc2)c1 (stereo unspecified) | -3.5% (inactive)

Row | SMILES | inhibition
70 | COc1ccccc1N1CCN(C(=O)c2ccc(NC3=NC4CS(=O)(=O)CC4S3)cc2)CC1 (stereo unspecified) | -7.3% (inactive)
71 | CC1CCN(C(=O)c2ccccc2NC(=O)Cc2ccccc2)CC1 | 16.1% (inactive)
72 | CN1OC[C@@H]2CN(C(=O)c3ccc(-c4ccccc4)cc3)[C@H](c3ccc(-c4cccc(F)c4)cc3)C[C@@H]21 | -13% (inactive)
73 | CC(Sc1nncn1C)C(=O)Nc1ccccc1-c1ccccc1 (stereo unspecified) | -12.2% (inactive)
74 | COc1cccc(CC(=O)N2CCCC(CCC(=O)N3CCN(c4ccccn4)CC3)C2)c1 (stereo unspecified) | 12.7% (inactive)
75 | Cc1ccc(NC(=O)c2ccc(CSc3ncnc4nc[nH]c34)cc2)c(C)c1 | -2.8% (inactive)
76 | Oc1cccc2cc(-c3ccncc3)cnc12 | 13.6% (inactive)
77 | COc1ccc(N2CCN(S(=O)(=O)CCNC(=O)C34CC5CC(CC(C5)C3)C4)CC2)cc1 | -0.5% (inactive)
78 | COc1ccc(-c2cc(C(=O)N(C)CC(=O)Nc3ccccc3Cl)c3ccccc3n2)cc1OC | 22.9% (inactive)
79 | O=[N+]([O-])c1cc(S(=O)(=O)Nc2cccc(Cl)c2)ccc1N=Nc1c(O)[nH]c2ccccc12 | 80% (active)
80 | Cc1ccc(S(=O)(=O)CCC(=O)OCC(=O)N(C)Cc2ccccc2)cc1 | 7.6% (inactive)
81 | S=C(Nc1cccnc1)Nc1ccccn1 | -6.9% (inactive)
82 | CCS(=O)(=O)c1ccc(C(=O)NC)c(Cl)c1Cl | 4.1% (inactive)
83 | Cc1ccc2occ(/C=N/NC(=O)c3ccccc3C)c(=O)c2c1 | 71% (active)
84 | O=C(NCc1nnc(SCC(=O)N2CCC(Cc3ccccc3)CC2)o1)c1ccco1 | 13.2% (inactive)
85 | O=C1C=CC(=O)N1c1ccc(N2CCCCC2)cc1 | 67% (active)
86 | Cc1ccc(NC(=O)NC(=O)CSc2nnc(-c3ccc(OC(F)F)cc3)n2N)c(C)c1 | -26.2% (inactive)
87 | C=CCOc1ccccc1CNn1c(C)n[nH]c1=S | 5.7% (inactive)
88 | CCC(=O)N1CCC(C)(C(=O)Nc2cc(OC)c(OC)c(OC)c2)C1 (stereo unspecified) | 13.9% (inactive)
89 | CCOC(=O)C(C(=O)c1ccccc1)C(c1ccccc1)c1nccc2ccccc12 (stereo unspecified) | 50.6% (active)
90 | O=C(CCl)Nc1ccc(Sc2ccc(NC(=O)CCl)cc2)cc1 | 93.7% (active)
91 | C=CCc1cc(S(=O)(=O)c2ccc(O)c(CC=C)c2)ccc1O | 60.6% (active)
